Compounds without any hit were thinned out: in the full panel of roughly 83,000, 20% have a hit.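 Compound tested at a single concentration for 48 hours in 96-well plates; a percent growth value below 10 was scored as active.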 Active and inactive are the calls of the source.
Assays:
Assay in all cases: NCI-60 one-dose screen, 48 h (100 = growth as untreated, 0 = no growth, -100 = all killed)
Conditions in all cases: 10 µM unless noted
DU-145 prostate = test system: DU-145 prostate
K-562 leukemia = test system: K-562 leukemia
MALME-3M melanoma = test system: MALME-3M melanoma
MDA-MB-231 breast = test system: MDA-MB-231 breast
SF-268 CNS = test system: SF-268 CNS
SF-295 CNS = test system: SF-295 CNS
SF-539 CNS = test system: SF-539 CNS
UACC-257 melanoma = test system: UACC-257 melanoma
M14 melanoma = test system: M14 melanoma
HCT-15 colon = test system: HCT-15 colon
HT29 colon = test system: HT29 colon
SNB-75 CNS = test system: SNB-75 CNS
SNB-19 CNS = test system: SNB-19 CNS
U251 CNS = test system: U251 CNS
PC-3 prostate = test system: PC-3 prostate
SK-MEL-5 melanoma = test system: SK-MEL-5 melanoma
UACC-62 melanoma = test system: UACC-62 melanoma
LOX IMVI melanoma = test system: LOX IMVI melanoma
SK-MEL-28 melanoma = test system: SK-MEL-28 melanoma

Measured: growth

CC1(C)CN(Cc2ccccc2)CCN1Cc1ccccc1
inactive: DU-145 prostate 114% | K-562 leukemia 98.8% | MALME-3M melanoma 116% | MDA-MB-231 breast 101% | SF-268 CNS 105% | SF-295 CNS 101% | SF-539 CNS 107% | UACC-257 melanoma 89.1% | M14 melanoma 107% | HCT-15 colon 104% | HT29 colon 96.2% | SNB-75 CNS 121% | SNB-19 CNS 98.1% | U251 CNS 92.3% | PC-3 prostate 95.4% | SK-MEL-5 melanoma 97.8% | UACC-62 melanoma 97.9% | LOX IMVI melanoma 98.6% | SK-MEL-28 melanoma 111%

CC[C@H](C)[C@@H]1NC(=O)[C@H](Cc2ccc(O)cc2)N(C)C(=O)[C@H](Cc2ccccc2)NC(=O)CN(C)C(=O)[C@@H]2CCCN2C(=O)[C@@H](Cc2ccccc2)N(C)C(=O)[C@H](CC(C)C)NC1=O
active: DU-145 prostate 0.387% | K-562 leukemia 6.28% | MALME-3M melanoma -25.5% | MDA-MB-231 breast -12.6% | SF-268 CNS -5.16% | SF-295 CNS -23.5% | SF-539 CNS -24.8% | UACC-257 melanoma -0.97% | M14 melanoma -69.4% | HT29 colon 4.78% | SNB-75 CNS -11.6% | SNB-19 CNS -8.3% | U251 CNS 6.02% | PC-3 prostate 2.42% | SK-MEL-5 melanoma -67.2% | UACC-62 melanoma -28.8% | LOX IMVI melanoma -18.6% | SK-MEL-28 melanoma -43.8%
inactive: HCT-15 colon 41.5%

CCN(CC)CCCC(C)Nc1c2c(nc3ccc(OC)cc13)CCCC2 (configuration not stated)
inactive: DU-145 prostate 111% | K-562 leukemia 79.9% | MALME-3M melanoma 118% | MDA-MB-231 breast 79.8% | SF-268 CNS 86.2% | SF-295 CNS 78% | SF-539 CNS 89.8% | UACC-257 melanoma 112% | M14 melanoma 100% | HCT-15 colon 100% | HT29 colon 79.4% | SNB-75 CNS 72.8% | SNB-19 CNS 100% | U251 CNS 105% | PC-3 prostate 98.6% | SK-MEL-5 melanoma 105% | UACC-62 melanoma 103% | LOX IMVI melanoma 87.5% | SK-MEL-28 melanoma 101%

COc1ccc(-c2ncc(-c3ccccc3)[nH]2)cc1OC
inactive: DU-145 prostate 131% | K-562 leukemia 93.9% | MALME-3M melanoma 260% | MDA-MB-231 breast 107% | SF-268 CNS 103% | SF-295 CNS 88.6% | SF-539 CNS 100% | UACC-257 melanoma 10.5% | M14 melanoma 119% | HCT-15 colon 104% | HT29 colon 113% | SNB-75 CNS 108% | SNB-19 CNS 104% | U251 CNS 113% | PC-3 prostate 112% | SK-MEL-5 melanoma 106% | UACC-62 melanoma 95.3% | LOX IMVI melanoma 116% | SK-MEL-28 melanoma 105%

O=C(N/N=C/c1ccc(F)cc1)c1ccccc1Nc1cccc(C(F)(F)F)c1
inactive: DU-145 prostate 96.8% | K-562 leukemia 83.9% | MALME-3M melanoma 111% | MDA-MB-231 breast 117% | SF-268 CNS 82.6% | SF-295 CNS 121% | SF-539 CNS 109% | UACC-257 melanoma 105% | M14 melanoma 95% | HCT-15 colon 85.6% | HT29 colon 118% | SNB-75 CNS 99.5% | SNB-19 CNS 90.2% | U251 CNS 100% | PC-3 prostate 96.2% | SK-MEL-5 melanoma 109% | UACC-62 melanoma 101% | LOX IMVI melanoma 86.6% | SK-MEL-28 melanoma 91.2%

O=c1[nH]nc(-c2ccc(Cl)cc2)cc1Cc1cccc([N+](=O)[O-])c1
inactive: DU-145 prostate 98.7% | K-562 leukemia 94.2% | MALME-3M melanoma 119% | MDA-MB-231 breast 72.6% | SF-268 CNS 95.4% | SF-295 CNS 92.4% | SF-539 CNS 98.5% | UACC-257 melanoma 97% | M14 melanoma 107% | HCT-15 colon 105% | HT29 colon 116% | SNB-75 CNS 110% | SNB-19 CNS 88.5% | U251 CNS 92.1% | PC-3 prostate 91.1% | SK-MEL-5 melanoma 79.3% | UACC-62 melanoma 74.3% | LOX IMVI melanoma 93.5% | SK-MEL-28 melanoma 109%

c1ccc(C2CC(c3cccc(Nc4ccncc4)c3)=NN2c2ccccc2)cc1 (configuration not stated)
active: K-562 leukemia 0.756% | MALME-3M melanoma -12.1% | M14 melanoma -57.4% | HCT-15 colon -15.7% | HT29 colon 1.62% | SK-MEL-28 melanoma -56.2%
inactive: DU-145 prostate 67.7% | MDA-MB-231 breast 75.3% | SF-268 CNS 86.6% | SF-295 CNS 78.6% | SF-539 CNS 78.1% | UACC-257 melanoma 34% | SNB-75 CNS 77.3% | SNB-19 CNS 89.1% | U251 CNS 25.6% | PC-3 prostate 54.5% | SK-MEL-5 melanoma 75.3% | UACC-62 melanoma 96.8% | LOX IMVI melanoma 43.7%

NC(=O)c1ncn(C2OC(CO)C(O)C2O)n1 (configuration not stated)
inactive: DU-145 prostate 85.1% | K-562 leukemia 61.1% | MALME-3M melanoma 93.8% | MDA-MB-231 breast 103% | SF-268 CNS 98% | SF-295 CNS 99.9% | SF-539 CNS 97.6% | UACC-257 melanoma 97.7% | M14 melanoma 92.8% | HCT-15 colon 89.3% | HT29 colon 73.3% | SNB-75 CNS 80.6% | SNB-19 CNS 104% | U251 CNS 99.7% | PC-3 prostate 85.2% | SK-MEL-5 melanoma 99.1% | UACC-62 melanoma 104% | LOX IMVI melanoma 90.3% | SK-MEL-28 melanoma 106%

From PubChem BioAssay (NCI)
